The text below walks through data of PubChem BioAssay (Tox21).

Each structure is given as a SMILES string. Records with an inconclusive call do not appear. A number with no mark means an inactive call. The call rests on the fitted dose curve; in most records, active means well fitted cell-killing curve with a large enough effect in the repeat runs; inconclusive means weak or mixed curves, or effect the other way; inactive means flat fitted curve, though single readings scatter. Where a SMILES comes first, the peptide text is derived from it. [ ]: non-standard residue; d: D form. pGlu = O=C1CC[C@@H](C(=O)O)N1
Further: nearly all actives have a fitted effect of over 45% in size.
On the % scale 0 is the no-effect control and ±100 the full control effect.

One experiment is described as follows: qHTS assay to identify small molecule agonists of the constitutive androstane receptor (CAR) signaling pathway - cell viability counter screen (AID 1224836). Particulars: HepG2-CYP2B6-hCAR viability, CellTiter-Fluor, 23 h, PK11195 added to every well; series mostly up to 92.4 µM; viability change, negative = cytotoxic: at the top concentration. An outline of the steps: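 HepG2-CYP2B6-hCAR, 2500 cells/well, 4 h pre-incubation; cpd 15 conc + PK11195 0.75 uM final; 23 h, 37 C/5% CO2; CellTiter-Fluor, fluorescence.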
In general terms: Quantitative high-throughput screening tests each substance at several concentrations.
`Clc1cc(Cl)c(Cl)nc1Cl`: the “viability change, negative = cytotoxic” value was -1.76%.

Turning to `C[C@@H]1CCC[C@H](C)N1`, the “viability change, negative = cytotoxic” value is 6.93% [at 42.5 µM].

Turning to `CCOC(=O)OC(C)OC1=C(C(=O)Nc2ccccn2)N(C)S(=O)(=O)c2ccccc21` (stereo unspecified), the “viability change, negative = cytotoxic” value is 3% [at 42.5 µM].

Take `O=C(O)CC(C(=O)O)S(=O)(=O)O` (stereo unspecified): the “viability change, negative = cytotoxic” value was 5.82%.

Take `[O-][n+]1cccc(CO)c1`: the “viability change, negative = cytotoxic” value is 4.97% [at 42.5 µM].

On to `CC(=O)c1ccccc1[N+](=O)[O-]`, for which the “viability change, negative = cytotoxic” value is 5.71%.

For the compound `Cc1cccc(C)c1NC(=O)CC12CCCN1CCC2`, the “viability change, negative = cytotoxic” value was 2% [at 42.5 µM].

With `OCCCCCO`, the “viability change, negative = cytotoxic” value was 0.374%.

With `CC(COc1ccccc1)NN` (stereo unspecified), the “viability change, negative = cytotoxic” value is 11.6% [at 42.5 µM].

With `NS(=O)(=O)Cc1noc2ccccc12`, the “viability change, negative = cytotoxic” value is -6.61% [at 42.5 µM].

With `Cc1cc(C)c(N=Nc2c(O)c(S(=O)(=O)O)cc3cc(S(=O)(=O)O)ccc23)cc1C`, the viability change, negative = cytotoxic is -15.6% [at 8.39 µM].

`Nc1c2c(nc3c1CCC3)CCCC2`: the “viability change, negative = cytotoxic” value is -3.74% [at 42.5 µM].

`O=S(=O)(O)c1cccc2c(S(=O)(=O)O)cccc12`: the “viability change, negative = cytotoxic” value was 0%.

With `CCCCCCCCN1CCCC1=O`, the “viability change, negative = cytotoxic” value is 1.71%.

In the case of `CNCC(O)c1ccc(O)c(O)c1` (stereo unspecified), the “viability change, negative = cytotoxic” value was -22.2% [at 42.5 µM].

For the compound `O=S(=O)(O)c1cccc(S(=O)(=O)O)c1`, the “viability change, negative = cytotoxic” value was 1.8%.

Consider `CCCO[Si](OCCC)(OCCC)OCCC`, for which the “viability change, negative = cytotoxic” value was 1.06%.

As to `CC[C@H]1OC(=O)[C@H](C)[C@@H](O[C@H]2C[C@@](C)(OC)[C@@H](O)[C@H](C)O2)[C@H](C)[C@@H](O[C@@H]2O[C@H](C)C[C@H](N(C)C)[C@H]2O)[C@](C)(OC)C[C@@H](C)C(=O)[C@H](C)[C@@H](O)[C@]1(C)O`, the “viability change, negative = cytotoxic” value is -7.6%.

`C=CCCCCCCCCC(=O)OCC`: the “viability change, negative = cytotoxic” value was 5.41%.

As to `CO[Si](C)(OC)c1ccccc1`, the “viability change, negative = cytotoxic” value was 3.33%.

As for `C=CCCC(=O)O`, the “viability change, negative = cytotoxic” value was 1.62%.

For `O=Cc1cccc(Br)c1`, the “viability change, negative = cytotoxic” value was 3.79%.

As to `CN1C(C)(C)CC(O)CC1(C)C`, the “viability change, negative = cytotoxic” value is 1.26%.

Take `C[N+]1(CC2COC(c3ccccc3)(c3ccccc3)O2)CCCCC1` (stereo unspecified): the viability change, negative = cytotoxic is 1.16% [at 19 µM].

With `Clc1cc(Cl)cc(Cl)c1`, the “viability change, negative = cytotoxic” value was -0.318%.

As for `CCOC(=O)COC(=O)c1ccccc1C(=O)OCC`, the “viability change, negative = cytotoxic” value is 0.924%.

For `CC1=NN(c2cccc(S(=O)(=O)O)c2)C(=O)C1`, the “viability change, negative = cytotoxic” value is 9.04%.

For `CN1CCC(=C2c3ccccc3CCc3cccnc32)CC1`, the “viability change, negative = cytotoxic” value is -17.5% [at 42.5 µM].

Regarding `Cc1nc(C2CCCCC2)c(-c2ccc(S(N)(=O)=O)c(F)c2)o1`, the “viability change, negative = cytotoxic” value was 2.46% [at 42.5 µM].

As for `Nc1ccn([C@@H]2O[C@H](CO)[C@@H](O)C2(F)F)c(=O)n1`, the “viability change, negative = cytotoxic” value is -14.5% [at 42.5 µM].

As for `CCCCCCC1CCC(=O)O1` (stereo unspecified), the “viability change, negative = cytotoxic” value was 1.47%.

As to `C=COCC1CCC(COC=C)CC1` (stereo unspecified), the “viability change, negative = cytotoxic” value was -14%.

For the compound `CC1(C)OC[C@@H](COC(=O)CCc2ccc(OC[C@@H](O)CNCCNC(=O)N3CCOCC3)cc2)O1`, the “viability change, negative = cytotoxic” value was -0.886% [at 42.5 µM].

On to `CC(=O)Oc1cccc(C)c1`, for which the “viability change, negative = cytotoxic” value was 8.75% [at 42.5 µM].

Take `CCC(C(=O)NC(=O)NC(C)=O)c1ccccc1` (stereo unspecified): the “viability change, negative = cytotoxic” value was 8.77% [at 42.5 µM].

As for `O=C(O)CCCC[P+](c1ccccc1)(c1ccccc1)c1ccccc1`, the “viability change, negative = cytotoxic” value was 4.66% [at 42.5 µM].

Turning to `CCCCOCCOC(=O)CCCCCCCCC(=O)OCCOCCCC`, the “viability change, negative = cytotoxic” value was 0.577%.

Take `CCNC(=O)[C@@H]1CCCN1C(=O)[C@H](CCCN=C(N)N)NC(=O)[C@H](CC(C)C)NC(=O)CNC(=O)[C@H](Cc1ccc(O)cc1)NC(=O)[C@H](CO)NC(=O)[C@H](Cc1c[nH]c2ccccc12)NC(=O)[C@H](Cc1cnc[nH]1)NC(=O)[C@@H]1CCC(=O)N1` ([pGlu]HWSYGLRP-NHEt): the “viability change, negative = cytotoxic” value is 6.47% [at 42.5 µM].

The nature of the next experiment: qHTS assay to identify small molecule antagonists of the constitutive androstane receptor (CAR) signaling pathway - cell viability counter screen (AID 1224837). Particulars: HepG2-CYP2B6-hCAR viability, CellTiter-Fluor, 23 h, co-treated with 50 nM CITCO; series mostly up to 92.4 µM; activity change, negative = cytotoxicity: at the top concentration. An outline of the steps:
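Using CellTiter-Fluor, viability is scored in HepG2 cells stably carrying hCAR and a 2.2kb CYP2B6 reporter after 23 hr compound exposure across 15 concentrations, with CITCO present at 50 nM.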
In the case of `Clc1cc(Cl)c(Cl)nc1Cl`, the “activity change, negative = cytotoxicity” value was -0.93%.

With `C[C@@H]1CCC[C@H](C)N1`, the “activity change, negative = cytotoxicity” value was 2.53% [at 42.5 µM].

As to `CCOC(=O)OC(C)OC1=C(C(=O)Nc2ccccn2)N(C)S(=O)(=O)c2ccccc21` (stereo unspecified), the “activity change, negative = cytotoxicity” value is -3.68% [at 42.5 µM].

Turning to `O=C(O)CC(C(=O)O)S(=O)(=O)O` (stereo unspecified), the “activity change, negative = cytotoxicity” value is 6.04%.

Turning to `[O-][n+]1cccc(CO)c1`, the “activity change, negative = cytotoxicity” value was 4% [at 42.5 µM].

As for `CC(=O)c1ccccc1[N+](=O)[O-]`, the “activity change, negative = cytotoxicity” value is -1.14%.

As to `Cc1cccc(C)c1NC(=O)CC12CCCN1CCC2`, the “activity change, negative = cytotoxicity” value is 4.76% [at 42.5 µM].

With `OCCCCCO`, the “activity change, negative = cytotoxicity” value was 15.4%.

For the compound `CC(COc1ccccc1)NN` (stereo unspecified), the “activity change, negative = cytotoxicity” value is 3.29% [at 42.5 µM].

For `NS(=O)(=O)Cc1noc2ccccc12`, the “activity change, negative = cytotoxicity” value was -3.05% [at 42.5 µM].

`Cc1cc(C)c(N=Nc2c(O)c(S(=O)(=O)O)cc3cc(S(=O)(=O)O)ccc23)cc1C`: the activity change, negative = cytotoxicity is 0.232% [at 8.39 µM].

With `Nc1c2c(nc3c1CCC3)CCCC2`, the “activity change, negative = cytotoxicity” value is -15.3% [at 42.5 µM].

As to `O=S(=O)(O)c1cccc2c(S(=O)(=O)O)cccc12`, the “activity change, negative = cytotoxicity” value is 0.223%.

Take `CCCCCCCCN1CCCC1=O`: the “activity change, negative = cytotoxicity” value is -0.376%.

On to `CNCC(O)c1ccc(O)c(O)c1` (stereo unspecified), for which the “activity change, negative = cytotoxicity” value is -14.2% [at 42.5 µM].

Turning to `O=S(=O)(O)c1cccc(S(=O)(=O)O)c1`, the “activity change, negative = cytotoxicity” value was 3.97%.

As for `CCCO[Si](OCCC)(OCCC)OCCC`, the “activity change, negative = cytotoxicity” value was 0.451%.

For the compound `CC[C@H]1OC(=O)[C@H](C)[C@@H](O[C@H]2C[C@@](C)(OC)[C@@H](O)[C@H](C)O2)[C@H](C)[C@@H](O[C@@H]2O[C@H](C)C[C@H](N(C)C)[C@H]2O)[C@](C)(OC)C[C@@H](C)C(=O)[C@H](C)[C@@H](O)[C@]1(C)O`, the “activity change, negative = cytotoxicity” value was 2.7%.

With `C=CCCCCCCCCC(=O)OCC`, the “activity change, negative = cytotoxicity” value was 0.611%.

As to `CO[Si](C)(OC)c1ccccc1`, the “activity change, negative = cytotoxicity” value is 2.82%.

Take `C=CCCC(=O)O`: the “activity change, negative = cytotoxicity” value was 0.201%.

In the case of `O=Cc1cccc(Br)c1`, the “activity change, negative = cytotoxicity” value was 2.25%.

Regarding `CN1C(C)(C)CC(O)CC1(C)C`, the “activity change, negative = cytotoxicity” value is 3.12%.

In the case of `C[N+]1(CC2COC(c3ccccc3)(c3ccccc3)O2)CCCCC1` (stereo unspecified), the activity change, negative = cytotoxicity is 4.57% [at 19 µM].

As for `Clc1cc(Cl)cc(Cl)c1`, the “activity change, negative = cytotoxicity” value is -0.441%.

For `CCOC(=O)COC(=O)c1ccccc1C(=O)OCC`, the “activity change, negative = cytotoxicity” value was 7.02%.

With `CC1=NN(c2cccc(S(=O)(=O)O)c2)C(=O)C1`, the “activity change, negative = cytotoxicity” value is -2.91%.

Take `CN1CCC(=C2c3ccccc3CCc3cccnc32)CC1`: the “activity change, negative = cytotoxicity” value is -14.8% [at 42.5 µM].

With `Cc1nc(C2CCCCC2)c(-c2ccc(S(N)(=O)=O)c(F)c2)o1`, the “activity change, negative = cytotoxicity” value was 3.15% [at 42.5 µM].

Take `Nc1ccn([C@@H]2O[C@H](CO)[C@@H](O)C2(F)F)c(=O)n1`: the “activity change, negative = cytotoxicity” value is -9.74% [at 42.5 µM].

As for `CCCCCCC1CCC(=O)O1` (stereo unspecified), the “activity change, negative = cytotoxicity” value was 4.87%.

As to `C=COCC1CCC(COC=C)CC1` (stereo unspecified), the “activity change, negative = cytotoxicity” value was -11.3%.

For the compound `CC1(C)OC[C@@H](COC(=O)CCc2ccc(OC[C@@H](O)CNCCNC(=O)N3CCOCC3)cc2)O1`, the “activity change, negative = cytotoxicity” value is 2.47% [at 42.5 µM].

Turning to `CC(=O)Oc1cccc(C)c1`, the “activity change, negative = cytotoxicity” value was -1.34% [at 42.5 µM].

Turning to `CCC(C(=O)NC(=O)NC(C)=O)c1ccccc1` (stereo unspecified), the “activity change, negative = cytotoxicity” value was 5.39% [at 42.5 µM].

`O=C(O)CCCC[P+](c1ccccc1)(c1ccccc1)c1ccccc1`: the “activity change, negative = cytotoxicity” value was 0.333% [at 42.5 µM].

With `CCCCOCCOC(=O)CCCCCCCCC(=O)OCCOCCCC`, the “activity change, negative = cytotoxicity” value is 3.48%.

Turning to `CCNC(=O)[C@@H]1CCCN1C(=O)[C@H](CCCN=C(N)N)NC(=O)[C@H](CC(C)C)NC(=O)CNC(=O)[C@H](Cc1ccc(O)cc1)NC(=O)[C@H](CO)NC(=O)[C@H](Cc1c[nH]c2ccccc12)NC(=O)[C@H](Cc1cnc[nH]1)NC(=O)[C@@H]1CCC(=O)N1` ([pGlu]HWSYGLRP-NHEt), the “activity change, negative = cytotoxicity” value was 3.99% [at 42.5 µM].
